Results on 10 sequences are retold here after article PMC8384837, “Expanding the binding specificity for RNA recognition by a PUF domain”.

Substitutions are numbered along the chain they refer to.

Assay in all cases: yeast three-hybrid, YBZ-1, SC-Leu-His + 0.5 mM 3-AT, 4 days
Holding throughout (details): tags: N-Gal4 AD-HA kept; label: inside an RPR1-promoter hybrid RNA with tandem MS2 sites; ssRNA

The target in one assay is PUM1 PUF domain R8-KFH (Homo sapiens, UniProt Q14671 828-1176, N1122K;Y1123F;Q1126H). Summed up: (§1)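 Pumilio-1 PUF domain libraries, randomized (NNK) at the three base-contacting residues of each repeat, were co-expressed with matching RNA elements from a centromeric plasmid in strain YBZ-1 (LexA–MS2 coat fusion, HIS3 reporter). Transformants were plated on SC-Leu (input) and SC-Leu-His + 0.5 mM 3-AT (selection) for four days, and repeat regions were PCR-amplified and Illumina-sequenced. The interaction score is the log2 change in variant frequency from input to selection, with pseudocount 1 where absent.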

The target in a further assay is PUM1 PUF domain R8-KWW (Homo sapiens, UniProt Q14671 828-1176, N1122K;Y1123W;Q1126W). Summed up:
as §1

A further assay addresses PUM1 PUF domain R8-LYA (Homo sapiens, UniProt Q14671 828-1176, N1122L;Q1126A). Summed up:
as §1

The target of another assay is T1, PUM1 PUF domain R6-FWL (Homo sapiens, UniProt Q14671 828-1176, N1043F;Y1044W;Q1047L).
T1 sequence: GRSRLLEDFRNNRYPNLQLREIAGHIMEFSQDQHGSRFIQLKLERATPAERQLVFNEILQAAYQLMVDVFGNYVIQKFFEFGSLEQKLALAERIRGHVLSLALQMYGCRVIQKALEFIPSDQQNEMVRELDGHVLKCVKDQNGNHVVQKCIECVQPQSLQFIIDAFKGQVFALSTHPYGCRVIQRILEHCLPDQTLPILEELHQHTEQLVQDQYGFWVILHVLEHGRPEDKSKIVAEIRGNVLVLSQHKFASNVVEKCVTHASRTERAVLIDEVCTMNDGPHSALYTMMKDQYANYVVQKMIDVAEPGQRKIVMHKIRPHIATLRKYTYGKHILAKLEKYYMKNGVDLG
Summed up: as §1

A further assay concerns the target PUM1 PUF domain R2-GFD (Homo sapiens, UniProt Q14671 828-1176, N899G;Y900F;Q903D). Summed up: as §1
Another assay has as its target PUM1 PUF domain R5-GKD (Homo sapiens, UniProt Q14671 828-1176, C1007G;R1008K;Q1011D). Summed up: as §1
A further assay addresses PUM1 PUF domain R5-GCR (Homo sapiens, UniProt Q14671 828-1176, C1007G;R1008C;Q1011R). Summed up:
as §1

The next assay deals with PUM1 PUF domain R5-KPL (Homo sapiens, UniProt Q14671 828-1176, C1007K;R1008P;Q1011L). Summed up:
as §1

Another assay deals with PUM1 PUF domain R5-KSL (Homo sapiens, UniProt Q14671 828-1176, C1007K;R1008S;Q1011L). Summed up:
as §1

For a further assay, the target named is PUM1 PUF domain R4-SCM (Homo sapiens, UniProt Q14671 828-1176, N971S;H972C;Q975M). Summed up:
as §1

A further assay deals with PUM1 PUF domain R4-CFP (Homo sapiens, UniProt Q14671 828-1176, N971C;H972F;Q975P). Summed up:
as §1

Another assay deals with T2, PUM1 PUF domain R6-NRQ (Homo sapiens, UniProt Q14671 828-1176, Y1044R).
T2 sequence: T1 sequence with F216N, W217R, L220Q
Summed up: as §1

For another assay, the target named is T3, PUM1 PUF domain R6-FYR (Homo sapiens, UniProt Q14671 828-1176, N1043F;Q1047R).
T3 sequence: T1 sequence with W217Y, L220R
An outline of the steps: as §1

A further assay concerns the target PUM1 PUF domain R3-LYQ (Homo sapiens, UniProt Q14671 828-1176, C935L;R936Y). An outline of the steps: as §1
Another assay has as its target PUM1 PUF domain R3-RPS (Homo sapiens, UniProt Q14671 828-1176, C935R;R936P;Q939S). An outline of the steps:
as §1

For another assay, the target named is PUM1 PUF domain R3-VHW (Homo sapiens, UniProt Q14671 828-1176, C935V;R936H;Q939W). Summed up: as §1
In another assay the target is PUM1 PUF domain R3-VWF (Homo sapiens, UniProt Q14671 828-1176, C935V;R936W;Q939F). Summed up:
as §1

The next assay concerns the target T4, PUM1 PUF domain R6-HRK (Homo sapiens, UniProt Q14671 828-1176, N1043H;Y1044R;Q1047K).
T4 sequence: T1 sequence with F216H, W217R, L220K
Summed up:
as §1

A further assay deals with PUM1 PUF domain R3-CRH (Homo sapiens, UniProt Q14671 828-1176, Q939H). Summed up:
as §1

In another assay the target is PUM1 PUF domain R3-RAS (Homo sapiens, UniProt Q14671 828-1176, C935R;R936A;Q939S). An outline of the steps: as §1
Chain of PUM1 PUF domain R3-RAS (Q14671 828-1176 C935R/R936A/Q939S): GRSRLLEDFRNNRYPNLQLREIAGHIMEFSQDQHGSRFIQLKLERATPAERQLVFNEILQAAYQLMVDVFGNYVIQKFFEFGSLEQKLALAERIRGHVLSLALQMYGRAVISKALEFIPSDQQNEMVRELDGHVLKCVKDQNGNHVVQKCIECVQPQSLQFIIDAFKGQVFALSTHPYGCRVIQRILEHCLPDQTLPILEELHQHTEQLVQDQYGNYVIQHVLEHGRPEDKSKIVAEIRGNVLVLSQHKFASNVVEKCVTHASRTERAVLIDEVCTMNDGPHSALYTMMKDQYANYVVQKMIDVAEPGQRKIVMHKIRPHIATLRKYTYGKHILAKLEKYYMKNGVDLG

Chain of PUM1 PUF domain R5-KPL (Q14671 828-1176 C1007K/R1008P/Q1011L): as the sequence (Q14671 828-1176 C935R/R936A/Q939S) above, with R108C, A109R, S112Q, C180K, R181P, Q184L counted along it

As for “GGCUAGAACUAGUGGAUCCCCCGGCGCCCGGCGGCUCGAGCCCGGGUAAGCGUAAAUAGUCUGCAUGCCGCCGGGCGCCAUGCCUGCAGGUCGACUCUAGAAAACAUG”, the results for the binding signal in the assay with PUM1 PUF domain R8-KFH, in the assay with PUM1 PUF domain R8-KWW and with PUM1 PUF domain R8-LYA were 3.24 log2 enrichment (interaction score), 5.85 log2 enrichment (interaction score) and 2.77 log2 enrichment (interaction score), respectively.

On to “GGCUAGAACUAGUGGAUCCCCCGGCGCCCGGCGGCUCGAGCCCGGGUAAGUGAAAAUAGUCUGCAUGCCGCCGGGCGCCAUGCCUGCAGGUCGACUCUAGAAAACAUG”, for which the binding signal in the assay with PUM1 PUF domain R6-FWL was 5.88 log2 enrichment (interaction score).

For “GGCUAGAACUAGUGGAUCCCCCGGCGCCCGGCGGCUCGAGCCCGGGUAAGUGUAAAGAGUCUGCAUGCCGCCGGGCGCCAUGCCUGCAGGUCGACUCUAGAAAACAUG”, the binding signal with PUM1 PUF domain R2-GFD was 4.7 log2 enrichment (interaction score).

Take “GGCUAGAACUAGUGGAUCCCCCGGCGCCCGGCGGCUCGAGCCCGGGUAAGUGUCAAUAGUCUGCAUGCCGCCGGGCGCCAUGCCUGCAGGUCGACUCUAGAAAACAUG”: the binding signal is 2.2 log2 enrichment (interaction score) with PUM1 PUF domain R5-GKD, 5.08 log2 enrichment (interaction score) with PUM1 PUF domain R5-GCR, 4.18 log2 enrichment (interaction score) with PUM1 PUF domain R5-KPL and 3.79 log2 enrichment (interaction score) in the assay with PUM1 PUF domain R5-KSL.

Turning to “GGCUAGAACUAGUGGAUCCCCCGGCGCCCGGCGGCUCGAGCCCGGGUAAGUGUACAUAGUCUGCAUGCCGCCGGGCGCCAUGCCUGCAGGUCGACUCUAGAAAACAUG”, the binding signal in the assay with PUM1 PUF domain R4-SCM was 3.79 log2 enrichment (interaction score); in the assay with PUM1 PUF domain R4-CFP, 2.19 log2 enrichment (interaction score).

Consider “GGCUAGAACUAGUGGAUCCCCCGGCGCCCGGCGGCUCGAGCCCGGGUAAGUGUAAAUAGUCUGCAUGCCGCCGGGCGCCAUGCCUGCAGGUCGACUCUAGAAAACAUG”, for which the binding signal in the assay with PUM1 PUF domain R6-NRQ is 7.58 log2 enrichment (interaction score); in the assay with PUM1 PUF domain R8-KFH, 2.89 log2 enrichment (interaction score); with PUM1 PUF domain R6-FYR, 4.96 log2 enrichment (interaction score); with PUM1 PUF domain R3-LYQ, 3.33 log2 enrichment (interaction score); with PUM1 PUF domain R4-SCM it was 2.65 log2 enrichment (interaction score); with PUM1 PUF domain R3-RPS, 0.42 log2 enrichment (interaction score). Besides, the binding signal is 3.43 log2 enrichment (interaction score) with PUM1 PUF domain R8-KWW; 3.99 log2 enrichment (interaction score) with PUM1 PUF domain R3-VHW; 5.2 log2 enrichment (interaction score) with PUM1 PUF domain R3-VWF; 0.96 log2 enrichment (interaction score) with PUM1 PUF domain R5-KSL; 5.06 log2 enrichment (interaction score) with PUM1 PUF domain R4-CFP; 1.25 log2 enrichment (interaction score) with PUM1 PUF domain R8-LYA. The binding signal with PUM1 PUF domain R6-HRK is 2.98 log2 enrichment (interaction score); with PUM1 PUF domain R6-FWL it was 5.31 log2 enrichment (interaction score); with PUM1 PUF domain R3-CRH it was 3.86 log2 enrichment (interaction score).

In the case of “GGCUAGAACUAGUGGAUCCCCCGGCGCCCGGCGGCUCGAGCCCGGGUAAGUGUAUAUAGUCUGCAUGCCGCCGGGCGCCAUGCCUGCAGGUCGACUCUAGAAAACAUG”, in the assay with PUM1 PUF domain R4-CFP, the binding signal was 6.56 log2 enrichment (interaction score).

Turning to “GGCUAGAACUAGUGGAUCCCCCGGCGCCCGGCGGCUCGAGCCCGGGUAAGUGUAAGUAGUCUGCAUGCCGCCGGGCGCCAUGCCUGCAGGUCGACUCUAGAAAACAUG”, the binding signal with PUM1 PUF domain R3-VWF was 2.09 log2 enrichment (interaction score).

On to “GGCUAGAACUAGUGGAUCCCCCGGCGCCCGGCGGCUCGAGCCCGGGUAAGUGUUAAUAGUCUGCAUGCCGCCGGGCGCCAUGCCUGCAGGUCGACUCUAGAAAACAUG”, for which the binding signal with PUM1 PUF domain R5-GKD is 3.71 log2 enrichment (interaction score); with PUM1 PUF domain R5-GCR, 3.22 log2 enrichment (interaction score); with PUM1 PUF domain R5-KSL, 3.78 log2 enrichment (interaction score).

For the sequence “GGCUAGAACUAGUGGAUCCCCCGGCGCCCGGCGGCUCGAGCCCGGGUAAGUGUAAUUAGUCUGCAUGCCGCCGGGCGCCAUGCCUGCAGGUCGACUCUAGAAAACAUG”, the binding signal is 3.4 log2 enrichment (interaction score) in the assay with PUM1 PUF domain R3-RPS, 2.85 log2 enrichment (interaction score) with PUM1 PUF domain R3-VWF and 3.67 log2 enrichment (interaction score) with PUM1 PUF domain R3-RAS.
